# Sampled rows, rich in hits. Any-hit rate of the full collection: about 10%.
# ELG1 DNA repair: inhibitors of ELG1-dependent DNA repair in HEK293T cells; HEK293T ELG1-luciferase reporter, luminescence, 16 h; DNA damage induced by 5-fluorouridine; Potency, µM (series often up to 46.1 µM), most hits filed as inhibitors; hit rate 2.3% among 330,000; also: nearly all actives have a fitted effect of over 55% in size
#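 Luminescence from the luciferase reporter, measured 30 min after ONE-Glo reagent at room temperature, was the read-out. Beforehand, 2,000 cells per well were exposed for 16 hr at 37 °C to 5-fluorouridine together with compound or vehicle.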
# SW480 rerep: induces DNA re-replication in SW480 colon adenocarcinoma cells | SW480 DNA re-replication, Hoechst DNA content imaging, 48 h | Potency, µM (doses to about 46.1 µM), actives largely listed as activators | hit rate 1.8% among 340,000 | AID 624297; also: nearly all actives have a fitted effect of over 55% in size
#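 Image-based read-out: total Hoechst fluorescence of nuclei (405 nm excitation, 500-530 nm emission), with hits raising the fraction of high-intensity nuclei. SW480 colon cells incubated 48 hr with compounds at 37 C.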
# VP16 counter: counter-screen for ROR gamma inhibitors: Gal4-VP16 reporter | Drosophila S2 Gal4-VP16 UAS-luciferase, luminescence, 20 h | Potency, µM (series often up to 53.6 µM), most hits filed as inhibitors | hit rate 3.5% among 310,000 | AID 2546;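 also: Gal4-VP16 expression switched on by copper sulfate through the metallothionein promoter; nearly all actives have a fitted effect of over 50% in size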
# MCF10A rerep: induces DNA re-replication in MCF 10a normal breast cells; MCF 10A DNA re-replication, Hoechst nuclear intensity, 48 h; Potency, µM (top dose mostly 46.1 µM), most hits filed as activators; hit rate 2.9% among 350,000; AID 624296; also: nearly all actives have a fitted effect of over 50% in size
# RORg inh: ROR gamma (mouse) transcription inhibition | Potency, µM (highest dose often 53.6 µM), most hits filed as inhibitors | AID 2551 | hit rate 5.4% among 310,000 | P51450 | Drosophila S2 Gal4-RORgamma UAS-luciferase reporter, 20 h; also: nearly all actives have a fitted effect of over 60% in size
#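 Luciferase reporter read in Schneider cells carrying Gal4-RORγ (mouse) and UAS-Photinus luciferase; cells given compound 1 h before 700 uM copper sulfate induction, then incubated 20 h at ambient temperature.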
# ELG1 FLuc counter: luciferase inhibition in cell-free luciferin readout for ELG1 hits | Potency, µM (series often up to 46.1 µM), hits mostly inhibitors | shares compounds with ELG1 DNA repair | cell-free firefly luciferase luminescence counter-screen, ViewLux | AID 624247 | hit rate 3% among 350
# ELG1-Luc inh: human ELG1 repair inhibition, luciferase-tagged ELG1 confirmation; shares compounds with ELG1 DNA repair; HEK293T ELG1-luciferase levels, luminescence; cells co-treated with 5-fluorouridine; Potency, µM (series often up to 46.1 µM), hits mostly inhibitors; hit rate 68% among 670; AID 624248; also: nearly all actives have a fitted effect of over 55% in size
# ELG1-Luc MMS: confirmation of human ELG1 repair inhibitors, MMS stimulated; shares compounds with ELG1 DNA repair; Potency, µM (titrated, usually from 46.1 µM), most hits filed as inhibitors; HEK293T luciferase-tagged ELG1 level, MMS stimulated; hit rate 53% among 670; also: nearly all actives have a fitted effect of over 60% in size
# ELG1 5-FU: confirmation of ELG1 repair inhibitors: viability with 5FU | 670 tested, under 10 active | shares compounds with ELG1 DNA repair | AID 624250 | cell viability with 5-FU, ELG1-dependent repair | Potency, µM (doses to about 46.1 µM), usual class: cytotoxic;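 also: ELG1-luc HEK293T cells cotreated with 5-fluorouridine at 10 µM final; viability measured 16 h after compound addition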
# ELG1 MMS cell: confirmation of ELG1 repair inhibitors: viability with MMS. shares compounds with ELG1 DNA repair. Cell viability with MMS, ELG1-dependent DNA repair. Potency, µM (titrated, usually from 46.1 µM), actives largely listed as cytotoxic. hit rate 33% among 670. AID 624251;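 also: ELG1-luc HEK293T cells co-treated with 10 µM MMS; viability read 16 h after compound addition; nearly all actives have a fitted effect of over 60% in size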
# Cell viab unstim: affects unstimulated cell viability, ELG1 hit counter-screen; shares compounds with ELG1 DNA repair; cell viability counter-screen, unstimulated, luminescence; Potency, µM (highest dose often 45.9 µM), most hits filed as cytotoxic; hit rate 8% among 900; AID 624252;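 also: compound exposure lasted 16 hours before reading; nearly all actives have a fitted effect of over 55% in size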
# FLuc enzyme: firefly luciferase inhibition counter-screen. shares compounds with ELG1 DNA repair. purified firefly luciferase, luminescence counter-screen. Potency, µM (doses to about 57.5 µM), usual class: inhibitors. hit rate 10% among 350
# A number is an active result; - = inactive; ? = inconclusive; . = no result given; [ ] = dose if it differs, or a comment. Calls follow the shape of the dose curve; as a rule, active = well fitted curve in the direction sought with a large enough effect; inconclusive = small, poorly fitted or top-dose-only effect, or another doubt; inactive = no such curve, though single readings can be large; an effect the other way counts as inactive or inconclusive.
SMILES,ELG1 DNA repair,SW480 rerep,VP16 counter,MCF10A rerep,RORg inh,ELG1-Luc inh,ELG1-Luc MMS,ELG1 5-FU,ELG1 MMS cell,Cell viab unstim,others
CCOC(=O)N1CCN(C(=O)c2cnn3c(C(F)F)cc(-c4ccc(C)cc4)nc23)CC1,3.7µM,-,-[0.365 µM],-,-,3.5µM,-,?,-,?,
Cn1cccc1C(=O)Nc1ccc(N2CCOCC2)cc1,?,-,.,-,.,.,.,.,.,-,
CCCCCn1c(=O)[nH]c2cc(C(=O)N3CCN(Cc4ccc5c(c4)OCO5)CC3)ccc2c1=O,0.46µM,-,?,-,?,?,0.22µM,-,0.22µM,?,ELG1 FLuc counter=-;FLuc enzyme=-
O=C(Nc1cccc(/C=C/c2ccccn2)c1)c1ccc(-n2cncn2)cc1,3.3µM,-,.,?,.,13µM,?,-,?,?,
Cc1ccc2nc(-c3ccc(C)c(NC(=O)COc4ccc(Br)cc4)c3)oc2c1,.,.,.,.,.,.,.,.,.,-,ELG1 FLuc counter=-;FLuc enzyme=?
COc1cc(Cl)ccc1OCc1cc(C(=O)NCC(C)c2ccccc2)no1 (configuration not stated),-,?,?,?,-,.,.,.,.,.,
CCCc1nc2sc3c(c2c(=O)n1NC(=O)c1ccco1)CC(C)(C)OC3,-,-,-,-,-,.,.,.,.,.,
COc1ccccc1-c1nnc(-c2ccc(C)cc2)o1,.,?,.,-,.,.,.,.,.,.,
COc1ccc(S(=O)(=O)NCCc2nnc3ccc(SCC(=O)Nc4nc(C)cs4)nn23)cc1,-,-,-,-,-,-,-,-,-,-,ELG1 FLuc counter=-;FLuc enzyme=-
C/C(=N\NC(=O)c1c(C)nc2ccccn12)c1ccc(O)cc1O,2.9µM,?,-,?,?,?,?,-,?,?,
COc1ccc(NC(=O)CN(C)C(=O)c2ccc(NS(=O)(=O)c3cccc([N+](=O)[O-])c3)cc2)cc1,-,-,.,-,.,.,.,.,.,.,
O=C(/C=C/c1cccs1)Nc1nccs1,?,-,-,?,-,.,.,.,.,.,
CCC(C)NC(=O)c1ccc2nc(-c3ccc(OC)c(OC)c3)c(-c3ccc(OC)c(OC)c3)nc2c1 (configuration not stated),0.52µM,?,-,15µM,-,1.6µM,-,?,-,?,ELG1 FLuc counter=-;FLuc enzyme=-
COc1ccc(-c2oc(=O)c3cc(OC)c(OC)cc3c2/C=C/c2cccc([N+](=O)[O-])c2)cc1,1.6µM,-,.,-,.,?,-,-,?,-,
CC(Sc1nc(N2CCOCC2)c2c(c1C#N)CC(C)(C)OC2)C(=O)Nc1ccccc1 (configuration not stated),2.9µM,-,-,-,-,1.8µM,-,?,?,-,ELG1 FLuc counter=-;FLuc enzyme=-
CCN(CC)C(=O)c1sc2nc(N3CCOCC3)c3c(c2c1N)CCCC3,6.5µM,-,-,?,-,11µM,-,?,-,-,ELG1 FLuc counter=-;FLuc enzyme=-
COc1ccc(CNC(=O)c2cccc(S(=O)(=O)N3CCN(c4ccc(F)cc4)CC3)c2)cc1,3.26µM,-,.,-,.,14.1µM,15.8µM,-,12.5µM,?,
COc1cccc(CNC(=O)CCl)c1,-,-,-,-,-,.,.,.,.,.,
Cc1ccc(NC(=O)C2CCN(c3ncnc4c3nc3n4CCCCC3)CC2)cc1Cl,2.3µM,?,-,15µM,?,10µM,18µM,?,-,?,ELG1 FLuc counter=-;FLuc enzyme=-
O=C(COc1ccc(C(=O)c2ccccc2)cc1)Nc1cccnc1,1µM,-,?,-,-,?,1µM,-,1µM,?,
Cc1ccc(C(=O)NN=CC(=O)c2ccccc2)c(C)c1,?,-,.,-,.,.,.,.,.,-,
C[C@H](C[C@H](O)[C@H]1OC1(C)C)C1=C2C[C@H](O)C3[C@@]4(C)CCC(=O)C(C)(C)C4CC[C@]3(C)[C@@]2(C)CC1 (some centres not stated),-,?,.,?,.,.,.,.,.,.,
Cc1ccc(S(=O)(=O)N(CC(=O)Nc2ccc(Cl)cc2)C(=O)N2CCN(C)CC2)cc1,-,?,.,-,.,.,.,.,.,.,
CN(CC(=O)Nc1ccc(Cl)c(C(F)(F)F)c1)C(=O)C1CC(=O)N(CCc2ccccc2)C1 (configuration not stated),?,-,.,?,.,.,.,.,.,.,
Cc1cccc(C(=O)OCC(=O)c2c(N)n(CC(C)C)c(=O)n(C)c2=O)c1[N+](=O)[O-],4.5µM,?,.,-,.,13µM,7.1µM,-,6.3µM,?,
SMILES,ELG1 DNA repair,SW480 rerep,VP16 counter,MCF10A rerep,RORg inh,ELG1-Luc inh,ELG1-Luc MMS,ELG1 5-FU,ELG1 MMS cell,Cell viab unstim,others
CC(=O)N1c2ccc(S(=O)(=O)NCCC(=O)NCc3ccc(N(C)C)cc3)cc2CC1C (configuration not stated),4.6µM,?,-,?,-,13µM,-,?,-,-,
CC(=O)NC(CC(=O)Nc1ccc(S(=O)(=O)Nc2nccs2)cc1)c1ccccc1 (configuration not stated),0.52µM,-,.,-,.,?,-,-,-,-,ELG1 FLuc counter=-;FLuc enzyme=-
CCCc1cc2c(n1Cc1ccc(OC)cc1)C(C)C1CN(C(=O)c3ccccc3)C(C)(C(=O)OC)C21 (configuration not stated),.,.,-,.,-,.,.,.,.,.,
COc1ccc([C@@H]2Sc3ccccc3N(CCN(C)C)C(=O)[C@@H]2OC(C)=O)cc1,-,?,-,-,-,.,.,.,.,.,
CN(CC(=O)Nc1ccc(F)cc1)C(=O)CN1C(=O)NC2(CCCC2)C1=O,-,-,.,-,.,.,.,.,.,.,
C=C[C@@]1(C)CC(=O)[C@]2(O)[C@@]3(C)[C@@H](O)CCC(C)(C)[C@@H]3[C@H](OC(C)=O)[C@H](O)[C@@]2(C)O1,.,-,.,-,.,.,.,.,.,.,
Cc1ccc2oc(NC(=O)N3CCOCC3)cc(=O)c2c1,3.5µM,-,-,-,-,-,-,-,-,-,
